Data: PubChem BioAssay AID504652 (National Center for Advancing Translational Sciences (NCATS), 2011)
“And” between values parts separate entries of the source, which are not always exact repeats. Equal values may be shown once. Out of some 360,000 compounds screened, about 11,000 (3.1%) were called active. Rule as the data show it: active = activity change below about -30%; inactive = the rest. Shown is part of a subset that was picked to be rich in actives. Some structures have more than one record in an assay (separate samples or runs), and their calls can disagree.

biological target: D(1A) dopamine receptor (Homo sapiens) (UniProt P21728); assay: Antagonist of Human D 1 Dopamine Receptor: qHTS; details: HEK293 TREx D1 cells, calcium flux, dopamine EC80; at 10 µM; stronger effect = lower value
Sequence (P21728 whole entry, looked up): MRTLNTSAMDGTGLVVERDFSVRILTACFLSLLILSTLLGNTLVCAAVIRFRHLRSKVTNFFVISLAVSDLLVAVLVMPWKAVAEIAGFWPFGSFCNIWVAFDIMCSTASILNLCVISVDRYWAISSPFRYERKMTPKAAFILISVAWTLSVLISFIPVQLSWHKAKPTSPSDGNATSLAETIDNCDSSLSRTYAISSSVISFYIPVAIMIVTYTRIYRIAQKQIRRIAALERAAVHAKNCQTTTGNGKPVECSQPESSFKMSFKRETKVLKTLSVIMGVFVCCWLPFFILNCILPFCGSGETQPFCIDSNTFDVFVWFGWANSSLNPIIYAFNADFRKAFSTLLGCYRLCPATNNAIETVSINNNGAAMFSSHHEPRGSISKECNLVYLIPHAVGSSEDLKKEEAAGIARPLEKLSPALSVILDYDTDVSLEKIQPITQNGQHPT
Summary of the method: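 Antagonism measured as reduced calcium response to an EC80 dopamine addition following 180 s compound pre-read; cells were inducible HEK293 Trex D1 plated overnight at 30 C, read kinetically at 1 cycle/sec.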
% is scaled to controls: 0 for no effect and ±100 for the full control effect.

Row | SMILES | activity change, negative = inhibition
1 | COc1cc2ccccc2cc1C(=O)Nc1ccc(S(=O)(=O)Nc2cc(C)on2)cc1 | 7.39% (inactive)
2 | CSc1ncccc1C(=O)NCc1ccccc1Cl | -34.3% (active)
3 | CCN(Cc1ccccc1)C(=O)c1cn(-c2cccc(OC)c2)c(=O)c2ccccc12 | -4.13% (inactive)
4 | COc1cccc(CNS(=O)(=O)c2ccc3c(c2)N(C(C)=O)CCS3)c1 | 3.44% (inactive)
5 | Cc1nn(Cc2ccc(C(=O)N3N=C(C(F)F)CC3(O)C(F)F)cc2)c(C)c1[N+](=O)[O-] (stereo unspecified) | -31.2% (active)
6 | COc1cc(OC)c(NC(=O)c2nc(-c3ccncc3)no2)cc1Cl | -32.7% (active)
7 | O=C(Cc1ccc(Cl)cc1)NCC(c1cccs1)S(=O)(=O)c1ccc(Cl)cc1 (stereo unspecified) | 4.53% (inactive)
8 | N#Cc1nc(Nc2cc(F)cc(Cl)c2)nc(NC2CCCC2)n1 | -27% (inactive)
9 | CC(C)(C)NC(=O)/C(=C/c1cccnc1)NC(=O)c1ccco1 | -13.6% (inactive)
10 | O=C(c1ccc(Cl)c(Cl)c1)N1CCCC1 | -10.9% (inactive)
11 | CN(C)CCCn1c(SCc2ccc(Cl)cc2)nnc1-c1ccncc1 | 10.2% (inactive)
12 | CCOC(=O)c1ccc(NC(=O)C2CCN(S(=O)(=O)c3ccc4c(c3)CCCC(=O)N4)CC2)cc1 | 2.67% (inactive)
13 | O=C(CSc1ncc(-c2ccccc2)[nH]1)Nc1ccc(F)cc1F | -8.22% (inactive)
14 | CCCOc1ccc(C2=CSC3=NCCN23)cc1Cl | 3.06% (inactive)
15 | CC(C)Oc1ccc(CN2CCC(n3nccc3NC(=O)c3cccnc3)CC2)cc1 | 8.77% (inactive)
16 | O=C(Nc1ccc(F)cc1)N1CCCC(c2nc3c(nnn3Cc3ccccc3Cl)c(=O)[nH]2)C1 (stereo unspecified) | 2.43% (inactive)
17 | COc1ccccc1CNS(=O)(=O)c1ccc2c(c1)NC(=O)CS2 | 7.86% (inactive)
18 | CC(C)CNS(=O)(=O)c1ccc(CCC(=O)NCc2ccc(Cl)cc2)cc1 | 3.95% (inactive)
19 | O=C(CSC1=Nc2ccccc2C2=NC(c3ccccc3)C(=O)N12)NCC1CCCO1 (stereo unspecified) | -47% (active)

Row | SMILES | activity change, negative = inhibition
20 | COC(=O)c1ccc(C2C(C(=O)Nc3ccccc3)=C(C)Nc3nc4ccccc4n32)cc1 (stereo unspecified) | 6.56% (inactive)
21 | CCc1ccc(Oc2coc3cc(O)ccc3c2=O)cc1 | -2.88% (inactive)
22 | N#C/C(=C\c1ccccc1F)c1nc2ccccc2c(=O)[nH]1 | -3.28% (inactive)
23 | O=C(/C=C/c1ccccc1)Nc1cc(-c2nc3cc(Cl)ccc3o2)ccc1Cl | -9.92% (inactive)
24 | CC(C)(C)OC(=O)N1CCC(c2c(C(=O)N3CCN(c4cccc(Cl)c4)CC3)cnn2-c2cccc(Cl)c2)CC1 | -2.09% (inactive)
25 | CCc1ccc(-c2nn(-c3ccccc3)cc2CSC(=N)N)cc1 | 46% (inactive)
26 | Cc1ccc(S(=O)(=O)N2[C@@H](c3cccc(Cl)c3)C(C(=O)O)=CC[C@H]2c2ccc(Cl)c(Cl)c2)cc1 | -17.8% (inactive)
27 | Cc1ccc(S(=O)(=O)N2CC(=O)Nc3ccccc32)cc1C | 7.51% (inactive)
28 | CCOC(=O)c1ccccc1NC(=O)CCc1c(C)nc2c(c1C)c(=O)n(C)c(=O)n2C | 4.81% (inactive)
29 | Cc1[nH]n(C)c(=O)c1C(=O)c1c(-c2c(Cl)cccc2Cl)noc1C | -9.05% (inactive)
30 | Cc1c(C)n(Cc2ccc(Cl)cc2)c2ccc(C(=O)N3CCN(c4ccccc4F)CC3)cc12 | -18.2% (inactive)
31 | COc1ccccc1NC(=O)Nc1nc(CC(=O)Nc2ccccc2F)cs1 | 2.24% (inactive)
32 | Cc1cccc(N2CCN(C3=C(c4ccccc4)C(=O)c4ccccc43)CC2)c1C | 18% (inactive)
33 | CCN(CCCNC(=O)c1cc2c(=O)n(CC)c3ccccc3c2s1)Cc1ccccc1 | 11.6% (inactive)
34 | Cc1ccc(Cl)cc1NC(=O)/C(C#N)=C\c1cn(Cc2ccc(F)cc2)c2ccccc12 | -3.88% (inactive)
35 | O=C1CN(C(=O)Nc2ccccc2C(F)(F)F)C(c2ccccc2)c2c(sc3c2CCCC3)N1 (stereo unspecified) | -10.2% (inactive)
36 | CN(C)CCCNC(=S)N1CCC(c2nc3ccccc3[nH]2)CC1 | 7.97% (inactive)
37 | COc1ccc(C2=NC3(CCCCC3)N(CC(=O)Nc3ccc(C(C)C)cc3)C2=O)cc1 | -5.42% (inactive)
38 | CCC(=O)OCc1c(C(F)(F)F)nn(C)c1Oc1cccc(C(F)(F)F)c1 | -39.6% (active)

Row | SMILES | activity change, negative = inhibition
39 | CN1CCN(S(=O)(=O)c2ccc(N3CCN(c4ccccc4O)CC3)c([N+](=O)[O-])c2)CC1 | 7.38% (inactive)
40 | O=C(CN1C(=O)COc2ccccc21)NCCN1CCc2ccccc2C1 | -39.4% (active)
41 | COc1cccc(CNc2nccn(-c3ccc(OC)c(OC)c3)c2=O)c1 | 6.9% (inactive)
42 | CC(=O)Nc1ccc(OC(=O)COc2ccc(Br)cc2)cc1 | -21.3% (inactive)
43 | Cc1ccc(Cl)cc1NC(=O)Cc1ccc(-n2c(C)nc3cccnc32)cc1 | 13% (inactive)
44 | CC(C)(C)NC(=O)NC(=O)COC(=O)Cc1c(F)cccc1Cl | -21% (inactive)
45 | CCc1ccccc1OCCSc1nc(-c2cccs2)nc2cc(=O)[nH]n12 | -43.9% (active)
46 | CCc1ccccc1NC(=O)Cc1ccc(NC(=O)N2CCCCc3ccccc32)cc1 | -2.99% (inactive)
47 | COc1cc(OC)cc(-c2nc3nc(C)c(CCC(=O)NCc4ccco4)c(C)n3n2)c1 | -2.94% (inactive)
48 | COc1ccc(Oc2coc3cc(OC(=O)c4cncc(Br)c4)ccc3c2=O)cc1 | -0.64% (inactive)
49 | CCc1nn(CCCN2CCN(c3cccc(Cl)c3)CC2)c(=O)n1CCOc1ccccc1 | -25.8% (inactive) and -41.5% (active)
50 | O=C(CCS(=O)(=O)c1ccc2c(c1)NC(=O)CO2)Nc1cccc(C(F)(F)F)c1 | 1.28% (inactive)
51 | Cc1cc2oc(C(=O)N(Cc3ccc(Cl)cc3)Cc3ccco3)c(C)c2cc1Cl | -1.03% (inactive)
52 | CCn1cc(C(=O)OCC(=O)Nc2cc(C)cc(C)c2)c(=O)c2ccc(C)nc21 | 7.91% (inactive)
53 | CCC1SC2=NCCN2C1(O)c1ccc(Cl)cc1 (stereo unspecified) | -31.5% (active)
54 | CCc1ccc(C(CNc2nc(C(F)(F)F)nc3ccccc23)N(C)C)cc1 (stereo unspecified) | 26.8% (inactive)
55 | Cc1ccc(S(=O)(=O)N(Cc2nc(-c3ccc(Cl)cc3)no2)C2CCCCC2)cc1 | -2.35% (inactive)
56 | COc1ccc(OCC(=O)NCCS(=O)(=O)N2CCN(c3ccc(F)cc3)CC2)cc1 | -3.53% (inactive)
